Bioassay records (PubChem BioAssay)
Tau FP inhib: qHTS for Inhibitors of Tau Fibril Formation, Fluorescence Polarization; Microtubule-associated protein tau (Homo sapiens), P10636; K18 P301L tau heparin fibrillization, Alexa594 FP, 6 h; Potency, µM (titrated, usually from 57.7 µM), without a hit: at the highest dose activity, negative = inhibition, hits mostly inhibitors; actives 0.39% (n = 280,000); also: potency is read from the fitted curve at half-maximal effect; % is scaled to controls: 0 for no effect and ±100 for the full control effect; nearly all actives have a fitted effect of over 55% in size
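Compound effects on tau fibrillization are measured by Alexa 594 fluorescence polarization (ex 555, em 632 nm). K18 P301L tau is used at 15 uM with 0.24 uM labeled tracer, and 20 uM heparin induces aggregation over 6 hr at 37 C.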
KDM4E inh: qHTS Assay for Inhibitors of Human Jumonji Domain Containing 2E (JMJD2E) | Lysine-specific demethylase 4E (Homo sapiens), B2RXH2 | Potency, µM (doses to about 57.1 µM), for inactives: at the top dose activity change, negative = inhibition, actives largely listed as inhibitors | AID 2147, 2009 | actives 1.6% (n = 230,000) | JMJD2E catalytic domain, FDH-coupled NADH fluorescence (FDH is formaldehyde dehydrogenase);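 also: potency is read from the fitted curve at half-maximal effect; 0% = wells with enzyme and -100% = buffer wells without enzyme; nearly all actives have a fitted effect of over 50% in size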
Tau fluor counter: Counterscreen qHTS for Inhibitors of Tau Fibril Formation, Fluorescence Polarization | tau K18 P301L Alexa594 fluorescence, heparin fibrillization | Potency, µM (titrated, usually from 57.7 µM), for inactives: at the top dose activity change, negative = decrease | actives 0.93% (n = 280,000); also: potency is read from the fitted curve at half-maximal effect; % is scaled to controls: 0 for no effect and ±100 for the full control effect; nearly all actives have a fitted effect of over 55% in size
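Human K18 P301L tau (15 uM unlabeled plus 0.24 uM Alexa 594-labeled, final) in 100 mM sodium acetate pH 7 was mixed with compound and 20 uM heparin and incubated 6 hr at 37 C.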
Tau ThT inhib: qHTS for Inhibitors of Tau Fibril Formation, Thioflavin T Binding; recombinant tau K18 P301L (four-repeat tau fragment), heparin-induced fibrillization, ThT fluorescence; Potency, µM (top dose mostly 57.4 µM), for inactives: top-dose activity, negative = inhibition, usual class: inhibitors; actives 2.1% (n = 270,000); also: potency is read from the fitted curve at half-maximal effect; % is scaled to controls: 0 for no effect and ±100 for the full control effect; nearly all actives have a fitted effect of over 55% in size
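Heparin-induced (20 uM) aggregation of recombinant human K18 P301L tau, 15 uM unlabeled with 0.24 uM labeled, pH 7 acetate buffer, 6 hr at 37 C with compound. Fibrils quantified by 30 uM ThT fluorescence after 1 hr ambient incubation.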
CBFb-RUNX1 inh: qHTS Assay for Compounds Blocking the Interaction Between CBF-beta and RUNX1 for the Treatment of Acute Myeloid Leukemia; Runt-related transcription factor 1 (Homo sapiens) + Core-binding factor subunit beta …; AlphaScreen CBFb-His/RUNX1-biotin binding, biochemical; Potency, µM (titrated, usually from 59.8 µM), for inactives: at the top dose activity, negative = inhibition, most hits filed as inhibitors; 230,000 tested, under 10 active; AID 1477, 2009; also: % of control where 0% means no effect
Target sequence (Q01196 whole entry, looked up): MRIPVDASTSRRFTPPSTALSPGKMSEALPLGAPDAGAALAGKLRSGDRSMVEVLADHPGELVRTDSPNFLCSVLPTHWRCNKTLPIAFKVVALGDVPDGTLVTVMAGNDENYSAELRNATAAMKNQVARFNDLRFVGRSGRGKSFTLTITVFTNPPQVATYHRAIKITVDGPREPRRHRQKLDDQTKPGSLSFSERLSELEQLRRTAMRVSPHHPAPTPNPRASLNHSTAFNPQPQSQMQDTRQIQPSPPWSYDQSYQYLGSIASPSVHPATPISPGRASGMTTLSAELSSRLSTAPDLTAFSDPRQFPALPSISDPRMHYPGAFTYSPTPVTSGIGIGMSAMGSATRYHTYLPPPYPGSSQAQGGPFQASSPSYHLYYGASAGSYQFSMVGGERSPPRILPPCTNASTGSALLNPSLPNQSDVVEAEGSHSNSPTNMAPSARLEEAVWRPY
Target sequence (Q13951 whole entry, looked up): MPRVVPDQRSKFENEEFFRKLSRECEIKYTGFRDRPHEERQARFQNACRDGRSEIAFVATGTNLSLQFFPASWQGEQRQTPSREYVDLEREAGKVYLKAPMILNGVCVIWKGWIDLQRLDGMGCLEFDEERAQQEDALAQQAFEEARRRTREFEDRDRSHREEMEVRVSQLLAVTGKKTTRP
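Room-temperature protein-protein interaction test with 30 nM each of His-tagged CBF-beta and biotinylated RUNX1, 15 min with compound, then 90 min with nickel plus streptavidin beads. Signal read in AlphaScreen mode.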
LMNA splice mod: qHTS Assay for Modulators of Lamin A Splicing. HeLa LMNA splicing GFP/RFP minigene ratio, 48 h. AID 1487, 2009. actives 0.01% (n = 200,000). Potency, µM (highest dose often 46.1 µM), for the others: top-dose ratio change, negative = inhibition, most hits filed as inhibitors; active = well fitted inhibition curve with a large enough effect in the signal ratio, with a control signal flat, not every such curve was filed as active; inconclusive = small, poorly fitted or top-dose-only effect, or effect the other way, or a change in a side signal; the % refers to the signal ratio; also: potency is read from the fitted curve at half-maximal effect; % is scaled to controls: 0 for no effect and ±100 for the full control effect
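Read-out is the ratio of GFP to DsRed2 object intensity, acquired by 488 nm laser-scanning cytometry on HeLa lamin A-EGFP minigene reporter cells. Compound incubation 48 hrs at 37 °C in Opti-MEM with 2% FBS; DMSO 0.5% final.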
The depositor's hits bear a star; ? = inconclusive; · = no result shown; [ ] = remark or other dose. Sampled rows, rich in hits. Any-hit rate of the full collection: about 3.2%. Unless noted, calls follow the shape of the dose curve; as a rule, active = well fitted curve in the direction sought with a large enough effect; inconclusive = small, poorly fitted or top-dose-only effect, or another doubt; inactive = no such curve, though single readings can be large; an effect the other way counts as inactive or inconclusive.

SMILES	Tau FP inhib	KDM4E inh	Tau fluor counter	Tau ThT inhib	CBFb-RUNX1 inh	LMNA splice mod
Cc1ccc(NS(=O)(=O)c2ccc3[nH]c4c(c3c2)CCCCCC4)cc1C	-1%	·	13µM*[quencher]	1%	·	?
Cc1c(C(=O)N(C)C)sc2c1c(=O)n(-c1ccc(Cl)c(Cl)c1)c(=O)n2CC(=O)Nc1cccc(C(F)(F)F)c1	?	·	-29%	17%	·	-10%[46 µM]
O=Cc1sc(=O)n(Cc2cccc(C(=O)O)c2)c1Cl	10µM*	9%	-9%	13µM*	1%	·
Cc1ccc(C)c(Cn2c(=O)n(-c3ccc(F)cc3)c(=O)c3sc4ccccc4c32)c1	-6%	·	-2%	11%	·	·
Cc1cc(O)c(C(C[N+](=O)[O-])c2ccc(Cl)cc2Cl)c(=O)o1 (centres undefined)	?	7%	-22%	28µM*	-4%	-23%
O=c1[nH]c(SCc2cccc(Cl)c2)nc2c1CCC2	-12%	·	-13%	16%	·	·
NC1(C(=O)O)CCC1	6%	5%	-19%	?	-1%[21.7 µM]	·
CC(=O)N1CCCc2cc(S(=O)(=O)N3CCC(C(=O)NCCC(C)C)CC3)ccc21	4%	·	5%	0%	·	-12%[46 µM]
Cc1ccc(NC2=CC(c3ccccc3F)N(c3ccc(C)cc3)C2=O)cc1 (centres undefined)	-3%	·	-9%	-16%	·	·
CC(=O)Nc1ccc(NC(=O)c2ccco2)cc1	-12%	-4%	-14%	-17%	4%	5%
CC(C)(C)c1ccc(C(=O)CC(=O)c2cc(Cl)ccc2O)cc1	-5%	-17%	-14%	-17%	-2%	?
CC[n+]1c(/C=C/c2c[nH]c3ccccc23)ccc2cc(C)ccc21	?	-11%	1.3µM*[fluorescent]	2µM*	-15%	-7%[46 µM]
N[C@H](Cc1ccc(O)c(O)c1)C(=O)O	?	18µM*	-8%	16µM*	·	-20%
O=C(C[n+]1cccc(CO)c1)Nc1nc2ccccc2s1	8%	10µM*	-2%	-9%	-5%	·
O=c1nc(N/N=C/c2ccccn2)cn[nH]1	2%	10µM*	-4%	-9%	?	?
CC(C)c1ccc(C2CC(=O)N3CN(C)CSC3=C2C#N)cc1 (centres undefined)	-17%	-19%	-20%	28µM*	-6%	10%
CCOC(=O)c1sc2nc3c(SCC(=O)O)cc(C(=O)c4ccccc4O)cn3c(=O)c2c1C	1%	?	-3%	?	?	?
O=C(O)CCCCCN1C(=O)/C(=C\c2ccc(-c3ccc(Cl)cc3)o2)SC1=S	8%	5%	-11%	·	6%	·
O=C1C(Cl)=C(NS(=O)(=O)c2ccc([N+](=O)[O-])cc2)C(=O)c2ccccc21	8.9µM*	-26%	2.5µM*[quencher]	2µM*	4%	·
Cc1nc(NC(=O)c2ccccc2)sc1-c1csc(Nc2ccc(F)cc2)n1	?	-8%	14µM*[quencher]	11µM*	-4%	21%
O=c1c2ccc(Cl)cc2nc(-c2cccc(C(F)(F)F)c2)n1O	2%	32µM*	-3%	-2%	-2%	?
COC(=O)C1=C[C@@H](C(=O)OC)[C@@H]2C3=C(C(=O)[C@@]2(CC(C)C)NC(=O)c2ccccc2)[C@H](C)n2c(=O)n(-c4ccccc4)c(=O)n2[C@@H]3C1	·	·	·	·	18%	·
Cc1cc(-c2csc(N)n2)c(C)n1Cc1ccco1	-13%	-3%	?	16µM*	-12%	·
O=C(CSC1=NS(=O)(=O)c2ccccc21)Nc1ccccc1	?	-13%	-16%	32µM*	5%	-1%
COc1ccccc1-c1nnc2n1N=C(c1ccc(O)c(O)c1)CS2	3%	25µM*	-13%	-12%	-26%	?
SMILES	Tau FP inhib	KDM4E inh	Tau fluor counter	Tau ThT inhib	CBFb-RUNX1 inh	LMNA splice mod
NC(=S)n1[nH]c(-c2ccc([N+](=O)[O-])cc2)c(N=Nc2ccc(O)cc2)c1=O	15%	4%	?	3.2µM*	-9%	-3%
CCC(C)(C)NC(=O)c1cc(C(=O)OC)cc([N+](=O)[O-])c1	3%	5%	-4%	-6%	-1%	6%
COCCCNC(=O)CSc1nc(-c2ccc(OC)cc2)[nH]c1-c1ccc(OC)cc1	11%	·	?	?	·	·
COC(=O)[C@H]1CC=C[C@H]2CCN(Cc3ccc(Cl)c(Cl)c3)C(=O)[C@@H]12	10%[81.3 µM]	·	-10%[81.3 µM]	-15%[81.4 µM]	10%[89.1 µM]	·
CN(C)CCCN1c2ccccc2Sc2ccccc21	11%	?	-23%	?	?	?
Cc1ccc(C)c(NC(=O)CCC(=O)N/N=C/c2cc([N+](=O)[O-])ccc2O)c1	3%	?	-23%	?	-23%	?
c1ccc2c(c1)ccc1ccccc12	·	·	·	·	1%[21.7 µM]	·
O=C(c1ccc(-c2cccc(Cl)c2Cl)o1)N1CCOCC1	-7%	0%	-1%	-5%	5%	6%[46 µM]
CC(C)[C@H]1c2ccc(F)cc2CC[C@@]1(CCN(C)CCCc1nc2ccccc2[nH]1)OC(=O)C1CC1	-9%	·	-20%	?	8%	·
COc1ccc(-c2nnc(-c3cccs3)o2)cc1OC	-3%	?	-6%	-17%	9%	-6%
COc1ccc2c(c1)Cc1sc(NC(=O)c3cccc(Br)c3)nc1-2	-6%	·	?	4µM*	·	13%[46 µM]
O=C(N/N=C/c1cn(-c2ccccc2)nc1-c1cc2ccccc2o1)c1c[nH]c2ccccc12	14µM*	5%	?	3%	4%	·
COc1ccc(-n2c(C)cc(/C=C3\C(=O)NN(c4ccccc4)C3=O)c2C)cc1	9%	-9%	-30%	?	-2%	?
COc1ccccc1C1=Nn2c(nc3sc(C(=O)Nc4ccccc4Cl)c(C)c3c2=O)SC1	-10%	·	?	?	·	·
Cc1cc2c(NC(=O)CCCC(=O)O)cccc2nn1	-2%	?	-3%	·	10%	·
CN=c1nc(-c2ccccc2)n(-c2ccccc2)s1	?	3.2µM*	-16%	22µM*	-10%	?
CC(=O)Nc1ccc2nc(NC(=O)c3ccc([N+](=O)[O-])s3)sc2c1	-6%	8%	?	1.1µM*	?	?
